Test results published in PubChem BioAssay AID1159580 (chemical genetic matrix, 2015).
Screen size: about 5,500 compounds; about 2,000 (36%) were called active. Another 18% or so got no clear call; they are omitted. Cut-off read from the data, not from the text of the source: active = normalized growth mostly below about 0.91 (no sharp cut-off); inconclusive = no clear call, values can overlap the other calls; inactive = mostly above about 0.92. The list shows a part of the results.

Test: chemical genetic growth profiling, strain panel (AID 1159580);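 note: tested at 20 µM; growth read once vehicle control cultures reached saturation at 30 °C; 1 = growth at the plate median or of vehicle wells; lower values mean less growth of the strain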
Conditions: growth OD

Measured: normalized growth

CCn1cc(C(=O)O)c(=O)c2cnc(N3CCCC3)nc21
inactive: S. cerevisiae deletion strains, locus YKL009W, strain mrt4, stronger effect = lower value 0.987 | S. cerevisiae deletion strains, locus YKL068W, stronger effect = lower value 1 | S. cerevisiae deletion strains, locus YKL085W, strain MDH1 (second series), stronger effect = lower value 0.998 | S. cerevisiae deletion strains, locus YKL085W, strain MDH1, stronger effect = lower value 0.998 | S. cerevisiae deletion strains, locus YKL160W, strain elf1, stronger effect = lower value 0.975 | S. cerevisiae deletion strains, locus YKL190W, strain CNB1, stronger effect = lower value 1 | S. cerevisiae deletion strains, locus YKR001C, strain vps1, stronger effect = lower value 0.943 | S. cerevisiae deletion strains, locus YKR026C, strain gcn3, stronger effect = lower value 1.02 | S. cerevisiae deletion strains, locus YKR091W, strain srl3, stronger effect = lower value 1 | S. cerevisiae deletion strains, locus YLL001W, strain dnm1, stronger effect = lower value 1.02 | S. cerevisiae deletion strains, locus YLL026W, stronger effect = lower value 1 | S. cerevisiae deletion strains, locus YLL041C, strain sdh2, stronger effect = lower value 0.993 | S. cerevisiae deletion strains, locus YLR027C, strain aat2, stronger effect = lower value 0.996 | S. cerevisiae deletion strains, locus YLR039C, strain RIC1, stronger effect = lower value 0.935 | S. cerevisiae deletion strains, locus YLR058C, strain SHM2, stronger effect = lower value 1.01 | S. cerevisiae deletion strains, locus YLR102C, strain apc9, stronger effect = lower value 1 | S. cerevisiae deletion strains, locus YLR113W, strain HOG1, stronger effect = lower value 0.986 | S. cerevisiae deletion strains, locus YLR221C, strain rsa3, stronger effect = lower value 0.994 | S. cerevisiae deletion strains, locus YLR258W, strain gsy2, stronger effect = lower value 1.02 | S. cerevisiae deletion strains, locus YLR262C, strain YPT6, stronger effect = lower value 0.904 | S. cerevisiae deletion strains, locus YLR268W, strain sec22, stronger effect = lower value 0.972 | S. cerevisiae deletion strains, locus YLR320W, strain mms22, stronger effect = lower value 1.03 | S. cerevisiae deletion strains, locus YLR330W, strain CHS5, stronger effect = lower value 1.01 | S. cerevisiae deletion strains, locus YLR342W, strain FKS1 (second series), stronger effect = lower value 1.04 | S. cerevisiae deletion strains, locus YLR342W, strain FKS1, stronger effect = lower value 1 | S. cerevisiae deletion strains, locus YLR357W, strain rsc2, stronger effect = lower value 1.01 | S. cerevisiae deletion strains, locus YLR370C, strain arc18, stronger effect = lower value 0.981 | S. cerevisiae deletion strains, locus YLR371W, strain rom2, stronger effect = lower value 0.998 | S. cerevisiae deletion strains, locus YLR384C, strain iki3, stronger effect = lower value 1.01 | S. cerevisiae deletion strains, locus YLR418C, strain cdc73, stronger effect = lower value 1.09 | S. cerevisiae deletion strains, locus YML016C, strain PPZ1, stronger effect = lower value 0.999 | S. cerevisiae deletion strains, locus YML032C, strain rad52, stronger effect = lower value 0.999 | S. cerevisiae deletion strains, locus YML120C, strain ndi1, stronger effect = lower value 0.981 | S. cerevisiae deletion strains, locus YML124C, strain tub3, stronger effect = lower value 0.993 | S. cerevisiae deletion strains, locus YMR058W, strain fet3, stronger effect = lower value 1 | S. cerevisiae deletion strains, locus YMR078C, strain ctf18, stronger effect = lower value 1 | S. cerevisiae deletion strains, locus YMR125W, strain sto1, stronger effect = lower value 1.01 | S. cerevisiae deletion strains, locus YMR129W, stronger effect = lower value 1 | S. cerevisiae deletion strains, locus YMR205C, strain PFK2, stronger effect = lower value 1.06 | S. cerevisiae deletion strains, locus YMR223W, strain ubp8, stronger effect = lower value 0.98 | S. cerevisiae deletion strains, locus YMR231W, strain pep5, stronger effect = lower value 1 | S. cerevisiae deletion strains, locus YMR263W, strain SAP30, stronger effect = lower value 1.01 | S. cerevisiae deletion strains, locus YMR307W, strain GAS1, stronger effect = lower value 1.06 | S. cerevisiae deletion strains, locus YNL067W, strain RPL9B, stronger effect = lower value 0.998 | S. cerevisiae deletion strains, locus YNL071W, strain lat1, stronger effect = lower value 1 | S. cerevisiae deletion strains, locus YNL128W, strain TEP1, stronger effect = lower value 1.05 | S. cerevisiae deletion strains, locus YNL153C, strain GIM3, stronger effect = lower value 0.996 | S. cerevisiae deletion strains, locus YNL183C, strain NPR1, stronger effect = lower value 0.924 | S. cerevisiae deletion strains, locus YNL209W, strain ssb2, stronger effect = lower value 0.993 | S. cerevisiae deletion strains, locus YNL233W, strain BNI4, stronger effect = lower value 1.02 | S. cerevisiae deletion strains, locus YNL248C, strain rpa49, stronger effect = lower value 0.956 | S. cerevisiae deletion strains, locus YNL250W, strain rad50, stronger effect = lower value 0.996 | S. cerevisiae deletion strains, locus YNL271C, strain bni1, stronger effect = lower value 1.02 | S. cerevisiae deletion strains, locus YNL298W, strain CLA4, stronger effect = lower value 1 | S. cerevisiae deletion strains, locus YNL307C, strain MCK1, stronger effect = lower value 1.03 | S. cerevisiae deletion strains, locus YNL322C, strain KRE1 (second series), stronger effect = lower value 1 | S. cerevisiae deletion strains, locus YNL322C, strain KRE1, stronger effect = lower value 0.999 | S. cerevisiae deletion strains, locus YNR049C, strain mso1, stronger effect = lower value 0.984 | S. cerevisiae deletion strains, locus YNR052C, strain pop2, stronger effect = lower value 0.961 | S. cerevisiae deletion strains, locus YOL006C, strain TOP1, stronger effect = lower value 1.06 | S. cerevisiae deletion strains, locus YOL012C, strain htz1 1.62 | S. cerevisiae deletion strains, locus YOL147C, strain pex11, stronger effect = lower value 0.998 | S. cerevisiae deletion strains, locus YOR001W, strain rrp6, stronger effect = lower value 0.958 | S. cerevisiae deletion strains, locus YOR061W, strain CKA2, stronger effect = lower value 1 | S. cerevisiae deletion strains, locus YOR069W, strain VPS5, stronger effect = lower value 1 | S. cerevisiae deletion strains, locus YOR070C, strain gyp1, stronger effect = lower value 1.01 | S. cerevisiae deletion strains, locus YOR080W, strain dia2, stronger effect = lower value 1.01 | S. cerevisiae deletion strains, locus YOR083W, strain WHI5, stronger effect = lower value 0.968 | S. cerevisiae deletion strains, locus YOR106W, strain vam3, stronger effect = lower value 0.936 | S. cerevisiae deletion strains, locus YOR136W, strain idh2, stronger effect = lower value 0.999 | S. cerevisiae deletion strains, locus YOR144C, strain elg1, stronger effect = lower value 0.988 | S. cerevisiae deletion strains, locus YOR184W, strain ser1, stronger effect = lower value 0.978 | S. cerevisiae deletion strains, locus YOR231W, strain MKK1, stronger effect = lower value 0.983 | S. cerevisiae deletion strains, locus YOR265W, strain rbl2, stronger effect = lower value 1.01 | S. cerevisiae deletion strains, locus YOR270C, strain vph1, stronger effect = lower value 1.02 | S. cerevisiae deletion strains, locus YOR290C, strain snf2, stronger effect = lower value 0.994 | S. cerevisiae deletion strains, locus YOR316C, strain cot1, stronger effect = lower value 1 | S. cerevisiae deletion strains, locus YPL051W, strain arl3, stronger effect = lower value 0.981 | S. cerevisiae deletion strains, locus YPL055C, strain LGE1, stronger effect = lower value 1.02 | S. cerevisiae deletion strains, locus YPL078C, strain atp4, stronger effect = lower value 0.974 | S. cerevisiae deletion strains, locus YPL106C, strain sse1, stronger effect = lower value 1.03 | S. cerevisiae deletion strains, locus YPL240C, strain hsp82, stronger effect = lower value 0.986 | S. cerevisiae deletion strains, locus YPL241C, strain CIN2, stronger effect = lower value 1.01 | S. cerevisiae deletion strains, locus YPL256C, strain CLN2, stronger effect = lower value 0.98 | S. cerevisiae deletion strains, locus YPR119W, strain clb2, stronger effect = lower value 0.996 | S. cerevisiae deletion strains, locus YPR141C, strain kar3, stronger effect = lower value 1 | S. cerevisiae deletion strains, locus YPR163C, strain tif3, stronger effect = lower value 1.02 | S. cerevisiae deletion strains, locus YPR167C, strain met16, stronger effect = lower value 0.986 | S. cerevisiae deletion strains, strain wtn01, stronger effect = lower value 0.987 | S. cerevisiae strains, strain wild type, stronger effect = lower value 1.01
active: S. cerevisiae deletion strains, locus YLR262C, strain YPT6 (second series), stronger effect = lower value 0.789
